Compound activity as filed in PubChem BioAssay.
Pf growth 48h – inhibits P. falciparum growth in the first generation, 48 h | P. falciparum luciferase growth in erythrocytes, 48 h | Potency, µM (highest dose often 28.7 µM), for the others: at the highest dose activity change, negative = inhibition, actives largely listed as inhibitors | 5.9% of 310,000 active | AID 504832; note: potency is the fitted concentration of half-maximal effect; % is set by controls: 0 for no effect and ±100 for the full control effect
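Parasite viability was followed by luminescence of a genomically integrated firefly luciferase. Cultures held 0.1% parasitemia at 2% hematocrit (final), incubated under 5% CO2 at 37 C.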
CHX counter – counter-screen hit for Shiga toxin inhibitors, cycloheximide. cell reporter, cycloheximide protein synthesis inhibition counterscreen. max response, %. 12% of 300,000 active. AID 2314; in the data active = max response mostly above about 13%, no sharp cut-off; inactive = mostly below about 14%; note: read at 38.3 µM for the half of the compounds with a filed dose; 0% is about no effect
Pf growth 96h – P. falciparum growth inhibition at 96 hour, primary screen for plastid delayed-death inhibitors. P. falciparum luciferase reporter growth, 96 h. Potency, µM (top dose mostly 28.7 µM), without a hit: top-dose activity change, negative = inhibition, actives largely listed as inhibitors. 6.9% of 320,000 active; note: potency is the fitted concentration of half-maximal effect; % is set by controls: 0 for no effect and ±100 for the full control effect
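Two parasite generations (96 h, 37 C, 5% CO2) of compound exposure in infected erythrocytes (0.05% parasitemia, 2% hematocrit). Luciferase-reporter P. falciparum; decreased luminescence indicates inhibited growth, aimed at apicoplast-acting delayed death.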
Shiga toxin inh – blocks Shiga toxin action in Vero cells; Vero cells, Shiga toxin protein synthesis inhibition reporter; AID 2315; inhibition, % at 38.7 µM; 9.2% of 290,000 active; in the data active = inhibition mostly above about 28%, no sharp cut-off; inactive = mostly below about 43%; note: 0% is about no effect
* marks the source's active call; other numbers are inactive results; i = inactive; ? = inconclusive; nt = no result shown; + = active, no number; [ ] = another dose, or the depositor's remark. In the library only some 21% were active in any assay of this set; here they are far more common. Unless noted, calls come from the whole dose curve; as a rule, active = well fitted inhibition curve with a large enough effect; inconclusive = small, poorly fitted or top-dose-only effect, or another doubt; inactive = no such curve, though single readings can be large or run the other way.

SMILES	Pf growth 48h	CHX counter	Pf growth 96h	Shiga toxin inh
CCCCN(C)C(=O)Cn1ncc2c3ccccc3n(CCC)c2c1=O	?	18.8	9.1%	-3.3
O=C(NCC(=O)N1CC(O)CC1C(=O)N1CCCC1C(=O)OCc1ccccc1)OCc1ccccc1 (stereo not drawn)	48.3%	-3.3	19.8%	-7.6
CC(=O)Nc1ccc(S(=O)(=O)NCc2nc(-c3ccccc3Cl)no2)cc1	-0.7%	-4.2	22.6%	-12.2
CC(=O)c1ccc(NC(=O)c2noc3c2CCC3)cc1	-15.7%	10.0	?	63.9*
CC(=O)N1CCN(c2ccc(NC(=O)c3ccccc3Cl)cc2)CC1	19.8%	-1.2	88.4%	2.8
CC(=O)Nc1ccc(C2=CC(=O)C[C@H](c3ccc4c(c3)OCO4)C2)cc1	?	nt	-14.7%	nt
COc1ccc(C(=O)NCC(=O)c2ccccc2)cc1	279.0%	36.4*	17.4%	nt
CSc1nc(O)c(C(c2ccc(C)cc2)c2c(O)nc(SC)[nH]c2=O)c(=O)[nH]1	-21.8%	4.9	7.7%	1.0
O=C(COC(=O)CCNS(=O)(=O)c1ccccc1)Nc1ccc(OC(F)F)cc1	0.8%	nt	-16.0%	nt
COc1ccc(NC(=O)c2ccc(COc3ccccc3)o2)cc1	34.2%	21.4*	83.3%	24.2
CCC(=O)c1ccc2ncccc2c1	15.0%	21.2*	60.8%	44.0*
CCN=C1S/C(=C\c2ccc(-c3cccc(C(=O)O)c3)o2)C(=O)N1CC	i	83.2*	-29.1%	+
Cc1cc(C(=O)N/N=C/c2cccc([N+](=O)[O-])c2)c(C)n1-c1ccccc1	?	43.0*	?	86.5*
CCOC(=O)NC(=O)CSc1nc2ccccc2[nH]1	17.8%	7.0	-0.7%	17.1
O=C(NCc1ccccc1)C1CCC(CNc2c(N3CCCCC3)c(=O)c2=O)CC1 (stereo not drawn)	2.3%	-3.8	11.7µM*	-17.8
COc1ccc(CC(=O)Nc2ccc(N3CCOCC3)cc2)cc1S(=O)(=O)N1CCOCC1	14.6%	10.0	-6.2%	-6.1
O=C(NCc1cccs1)C1CCCN(c2nc3ccccc3o2)C1 (stereo not drawn)	?	-1.5	5.22µM*	3.0
Cc1ccc(NC(=O)c2cc3ccccc3o2)cc1Cl	103.2%	46.9*	?	110.8*
O=C(/C=C/c1ccc(S(=O)(=O)N2CCOCC2)cc1)OCC(=O)c1ccc([N+](=O)[O-])cc1	3.4%	6.6	64.5%	1.5
COc1ccccc1CN1C[C@@H]2C[C@@H](c3ccc(C)cc3)N3CCC[C@@]23C1=O	?	-3.9	?	-9.9
O=C(/C=C/c1ccco1)NC(=S)Nc1cccc(C(=O)O)c1	nt	22.8*	?	44.8*
CCOc1ccc(Oc2ccccc2NC(=O)CCNC(C)=O)cc1	2.3%	0.6	-27.5%	-2.5
O=C(/C=C/c1ccccc1)c1c[nH]c2ccccc12	227.9%	34.2*	18.8%	64.0*
Clc1ccc(CN2CCC(c3ccccc3)CC2)cc1	-15.5%	-1.3	-17.3%	18.2
Cc1cccc(N(CC(=O)NCc2ccccc2)C(=O)Cn2nnc(-c3ccc(C)o3)n2)c1	?	-10.2	?	-10.6
SMILES	Pf growth 48h	CHX counter	Pf growth 96h	Shiga toxin inh
Cc1cc(C)nc(NC(=O)c2cc3ccccc3o2)n1	30.9%	4.0	15.0%	39.2
CN(C)CCCN(C(=O)c1ccc(N2C(=O)CCC2=O)cc1)c1nc2c(F)cccc2s1	9.3%	7.2	-4.8%	2.7
COc1cc(NC(=O)CSc2nc3ccccc3cc2Cc2ccccc2)cc(OC)c1	11.7µM*	-0.6	?	-9.4
CN(CC1CCCO1)S(=O)(=O)c1ccc(C(=O)Nc2ccc(S(N)(=O)=O)cc2)cc1 (stereo not drawn)	-16.2%	-0.3	-5.5%	-17.6
O=C(CCCn1cc([N+](=O)[O-])cn1)Nc1cccnc1	-11.5%	-3.6	53.7%	3.9
Cc1ccc(-c2nc3ccc([N+](=O)[O-])cc3[nH]2)cc1	128.6%	16.0*	2.9%	123.7*
CCC(=O)N/N=c1/sc2ccccc2n1C	6.3%	7.4	?	27.3
CC(C)OC(=O)/C(=C\c1ccc2c(c1)c1ccccc1n2C)NC(=O)c1ccccc1	4.15µM*	29.3*	22.7%	67.0*
O=S(=O)(NCc1ccccn1)c1ccc(Cl)c(C(F)(F)F)c1	228.1%	-6.0	12.7%	9.3
COc1ccc(C(CC(=O)Nc2nccs2)C(C)C)cc1 (stereo not drawn)	?	-4.6	13.1µM*	-15.4
Cc1ccc2c(c1)N(CC(=O)NC1CCCCCC1)C(=O)c1cccnc1O2	?	11.3	-13.2%	-6.8
COCC(=O)N1CCC(Oc2ccc(C(=O)NCc3cnc(C)cn3)cc2)CC1	44.2%	3.1	?	4.1
